Test results published in PubChem BioAssay (Tox21).
Results filed as inconclusive are left out. Where a call stands in place of a potency, no number is given. Calls of active or inactive are those of the source. Calls come from the whole dose curve.

These compounds were tested against Retinoic acid receptor RXR-alpha (Homo sapiens) (UniProt P19793) (assay: qHTS assay to identify small molecule agonists of the RXR signaling pathway (AID 1159527; note: nearly all actives have a fitted effect of over 35% in size)). Settings: HEK293T RXRa-UAS-bla, beta-lactamase ratio, 16 h; series mostly up to 76.8 µM.
Chain of Retinoic acid receptor RXR-alpha (Homo sapiens) (P19793 whole entry, looked up): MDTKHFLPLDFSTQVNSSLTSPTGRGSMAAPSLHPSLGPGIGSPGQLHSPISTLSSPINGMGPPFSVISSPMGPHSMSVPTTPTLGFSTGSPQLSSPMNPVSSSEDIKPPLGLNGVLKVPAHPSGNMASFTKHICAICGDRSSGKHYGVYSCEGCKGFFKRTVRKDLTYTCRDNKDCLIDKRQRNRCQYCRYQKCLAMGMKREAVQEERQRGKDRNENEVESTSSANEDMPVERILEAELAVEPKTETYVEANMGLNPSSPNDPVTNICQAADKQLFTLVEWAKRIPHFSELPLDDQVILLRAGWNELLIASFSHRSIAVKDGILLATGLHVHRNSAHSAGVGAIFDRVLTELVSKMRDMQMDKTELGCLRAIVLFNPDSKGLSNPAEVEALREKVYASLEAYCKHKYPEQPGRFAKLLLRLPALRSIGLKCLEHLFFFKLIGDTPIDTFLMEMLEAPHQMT
Excerpt: U.S. Tox21 Program National Center for Advancing Translational Sciences [NCATS] NIH Chemical Genomics Center [NCGC] U.S. Environmental Protection Agency [EPA] National Institutes of Environmental Health Sciences [NIEHS] National Toxicology Program [NTP] U.S. Food and Drug Administration [FDA] Tox21 Assay Overview: The Retinoid X receptor (RXR), a nuclear hormone receptor expressed in liver, spleen, placenta, epidermis, central nervous system. These receptors are able to form homo and heterodimers with other nuclear receptors and due to this heterodimerizing ability, RXR functions as master regulators producing diverse physiological effects. Three subtypes of RXR exist; alpha, beta and gamma. Retinoid X receptor alpha (RXR-alpha) has potential roles in metabolic signaling pathways, skin alopecia, dermal cysts, cardiac development, insulin sensitization etc. Therefore screening environmental chemicals on RXR-alpha signaling can be used for the studies focused on such therapeutic applications. For quantification of RXR-alpha ligands signaling, GeneBLAzer RXR alpha-UAS-bla HEK 293T (Life Technologies, Carlsbad, CA) cells containing a beta-lactamase reporter-gene under control of Retinoid X receptor-alpha response element were used to screen Tox21 10K library.
Tox21 Assay Protocol Summary: RXR-alpha HEK 293T cells were dispensed at 2,000 cells/6 uL of assay medium containing 2% charcoal-stripped FBS using a Multidrop Combi (ThermoFisher Scientific, Waltham, MA) dispenser. The assay was performed in black wall/clear-bottom 1536-well plates (Greiner Bio-One North America Inc. Monroe, NC). 9-cis retinoic acid was used as a positive control in the agonist mode screen. After the assay plates were incubated at 37 C and 5% CO2 for 5 hr, 23 nL of compounds dissolved in DMSO, positive controls or DMSO only were transferred to the assay plate by a Pintool station (Kalypsys, San Diego, CA). The assay plates were incubated at 37 C and 5% CO2 for 16 hr. One uL of LiveBLAzer B/G FRET substrate (Life Technologies) was added using a Flying Reagent Dispenser (Aurora Discovery, San Diego, CA) and the plates were incubated at room temperature for 2 hr. Fluorescence intensity (405 nm excitation, 460/530 nm emission) was measured using an Envision plate reader (PerkinElmer, Shelton, CT).

Compound | Potency | activation
N[C@H]1C(O)O[C@H](CO)[C@@H](O)[C@@H]1O (stereo not given in full) | inactive | 
CC(C)(C)C(=O)NCCCC(=O)O | inactive | 
O=C(CCBr)N1CCN(C(=O)CCBr)CC1 | inactive | 
CCCCC(CC)COC(=O)CC#N (stereo not given) | inactive | 
CC1(C)CC(N)CC(C)(C)N1 | inactive | 
CCCCS | inactive | 
CO/N=C(\C(=O)O)c1csc(NC(=O)CCl)n1 | inactive | 
CCCCc1ccc(Cl)cc1 | inactive | 
CCO/C=C1\N=C(c2ccccc2)OC1=O | inactive | 
C[C@H]1COc2c(C3(N)CC3)c(F)cc3c(=O)c(C(=O)O)cn1c23 | inactive | 
COC(=O)C(c1ccccc1Cl)N1CCc2sccc2C1 (stereo not given) | inactive | 
CCc1ncc(C)[nH]1 | inactive | 
Cc1nc2ccc(Cl)cc2[nH]1 | inactive | 
COCCCOc1cc(C[C@@H](C[C@H](N)[C@@H](O)C[C@H](C(=O)NCC(C)(C)C(N)=O)C(C)C)C(C)C)ccc1OC | inactive | 
CN1CCN(C(=O)C2CCCCC2)CC1 | inactive | 
BrCCOc1ccccc1 | inactive | 
CC(C)C(=O)Nc1cccc(C2CN3CCSC3=N2)c1 (stereo not given) | inactive | 
C=CC(=O)OCC[N+](C)(C)C | inactive | 
CCN(CC)CC | inactive | 
N#Cc1ccccc1C#N | inactive | 

Compound | Potency | activation
CC(=O)c1c(C)cc(C(C)(C)C)cc1C | inactive | 
Cc1cc(=O)oc2cc(O[C@@H]3SC[C@@H](O)[C@H](O)[C@H]3O)ccc12 | inactive | 
COc1cnc(NS(=O)(=O)c2ccc(N)cc2)nc1 | inactive | 
Cc1ccc(S(=O)(=O)NC(=O)NN2CC3CCCC3C2)cc1 (stereo not given) | inactive | 
CC(C)OC(=O)C(C(=O)OC(C)C)=C1SC=CS1 | inactive | 
N=C(N)N | inactive | 
O=C(O)CCC(=O)Nc1ccc(S(=O)(=O)Nc2nccs2)cc1 | inactive | 
N=C(N)N1CCc2ccccc2C1 |  | 5.64% [at 6.98 µM] (inactive)
N#Cc1cc(NC(=O)C(=O)O)c(Cl)c(NC(=O)C(=O)O)c1 | inactive | 
Nc1cc(S(=O)(=O)O)ccc1O | inactive | 
C=CC(=O)OCCOCCOCC | inactive | 
C[C@@H]1CC[C@@]2(OC1)O[C@H]1C[C@H]3[C@@H]4CC[C@H]5C[C@@H](O)CC[C@]5(C)[C@H]4CC(=O)[C@]3(C)[C@H]1[C@@H]2C |  | 2.2% [at 6.98 µM] (inactive)
Cc1cc(C)c(C)c(C)c1 | inactive | 
CNCCc1ccccn1 | inactive | 
C=CCCCCCCCCOC(C)=O | inactive | 
Cc1cc2c(cc1CC(=O)c1sccc1S(=O)(=O)Nc1onc(C)c1Cl)OCO2 | inactive | 
CC(=O)Nc1ccc(OCCOCCOc2ccc(NC(C)=O)cc2)cc1 | inactive | 
CC(C)C(C)C | inactive | 
CCCCC(O)/C=C(C)/C=C/C=C/C(=O)N1CCCC1=O (stereo not given) | inactive | 
CC12CCCC=C1C(=O)OC2=O (stereo not given) | inactive | 
